9 compounds from PubChem BioAssay (NCI) can be followed below.

This is part of a sample that, as a whole, favours compounds with a hit. Of some 83,000 tested, about 20% had one in any assay.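 Compound tested at a single concentration for 48 hours in 96-well plates; a percent growth value below 10 was scored as active.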 Values without a mark were called inactive. Activity calls are given as the source filed them.

Some test systems named below: SR leukemia; RPMI-8226 leukemia; OVCAR-8 ovarian; OVCAR-5 ovarian; OVCAR-4 ovarian; SK-OV-3 ovarian; IGROV1 ovarian; OVCAR-3 ovarian; HS 578T breast; NCI/ADR-RES ovarian; T-47D breast; BT-549 breast; MDA-MB-435 melanoma; SW-620 colon; MCF7 breast; HCT-116 colon; HCC-2998 colon; KM12 colon.
Common to all, as to experiment: NCI-60 one-dose screen, 48 h (100 = growth as untreated, 0 = no growth, -100 = all killed)
Details in all cases: 10 µM unless noted

On to `O=C1CCCC2=C1C(c1c[nH]c3ccc(Br)cc13)Cc1cc(Br)ccc1N2` (configuration not stated), for which the growth with SR leukemia is 33.3%; in the experiment on RPMI-8226 leukemia it was 25.1%; in the experiment on OVCAR-8 ovarian it was 55.3%; in the experiment with OVCAR-5 ovarian it was 66.2%; with OVCAR-4 ovarian it was 101%; in the experiment with SK-OV-3 ovarian, 44.7%. Moreover, the growth in the experiment on IGROV1 ovarian is 24.1%; with OVCAR-3 ovarian, 27.2%; in the experiment on HS 578T breast, 20.2%; in the experiment with NCI/ADR-RES ovarian, 21.4%; with T-47D breast, 20.7%; in the experiment with BT-549 breast, 39.4%. Further, the growth is -10.2% (active) in the experiment with MDA-MB-435 melanoma; 22.7% in the experiment with SW-620 colon; 23.4% in the experiment with MCF7 breast; 19.3% in the experiment with HCT-116 colon; 68.2% in the experiment with HCC-2998 colon; 21.7% with KM12 colon.
Turning to `CCCCCc1ccc(S(=O)(=O)Nc2cccc(-c3csc(NCCN4CCN(C)CC4)n3)c2)cc1`, the growth in the experiment on SR leukemia was -6.54% (active); in the experiment with RPMI-8226 leukemia, -21.4% (active); with OVCAR-8 ovarian it was 94.2%; in the experiment on OVCAR-5 ovarian, 94.1%; in the experiment on OVCAR-4 ovarian, 84.5%; with SK-OV-3 ovarian it was 92.4%. For the same compound, the growth with IGROV1 ovarian was 79.9%; in the experiment on OVCAR-3 ovarian, 68.1%; in the experiment with HS 578T breast, 87%; in the experiment with NCI/ADR-RES ovarian it was 85.7%; in the experiment on T-47D breast it was 80.1%; in the experiment with BT-549 breast it was 95.1%. The growth is 29.7% in the experiment with MDA-MB-435 melanoma; 2.57% (active) in the experiment with SW-620 colon; 15.5% with MCF7 breast; 4.07% (active) in the experiment on HCT-116 colon; -6.69% (active) in the experiment on HCC-2998 colon; 77.7% in the experiment on KM12 colon.
Regarding `O=C(NNc1nc2cc(F)cc(F)c2n2cccc12)c1cnccn1`, the growth in the experiment on SR leukemia is 8.81% (active); in the experiment with RPMI-8226 leukemia, 18.3%; with OVCAR-8 ovarian, 12.7%; in the experiment on OVCAR-5 ovarian, 33.1%; in the experiment with OVCAR-4 ovarian it was 16.2%; in the experiment with SK-OV-3 ovarian, 4.18% (active). The growth with IGROV1 ovarian was 15%; in the experiment with OVCAR-3 ovarian, 30.2%; in the experiment on HS 578T breast, 64.4%; in the experiment with NCI/ADR-RES ovarian it was 3.06% (active); with T-47D breast, 10.3%; with BT-549 breast it was 24.1%. The growth is 31.3% in the experiment with MDA-MB-435 melanoma; 21.7% in the experiment with SW-620 colon; 3.97% (active) with MCF7 breast; 12.3% in the experiment on HCT-116 colon; 49.9% with HCC-2998 colon; 28.7% with KM12 colon.
On to `O=C(Nc1ccc(F)c(F)c1)c1cc(-c2ccc(F)cc2F)ccc1O`, for which the growth in the experiment on SR leukemia was 32.8%; in the experiment with RPMI-8226 leukemia it was -11.4% (active); in the experiment on OVCAR-8 ovarian it was 9.13% (active); in the experiment on OVCAR-5 ovarian, 12.1%; in the experiment with OVCAR-4 ovarian, 10%; in the experiment on SK-OV-3 ovarian, 6.7% (active). The growth in the experiment with IGROV1 ovarian was 14.9%; with OVCAR-3 ovarian, 7.32% (active); in the experiment on HS 578T breast, -0.443% (active); in the experiment with NCI/ADR-RES ovarian, 2.02% (active); with T-47D breast it was 3.6% (active); with BT-549 breast it was -1.22% (active). Further, the growth in the experiment with MDA-MB-435 melanoma was 1.2% (active); in the experiment with SW-620 colon, 12.3%; in the experiment with MCF7 breast it was 0.642% (active); with HCT-116 colon, 6.45% (active); in the experiment with HCC-2998 colon, 15.5%; with KM12 colon it was 0.724% (active).
With `Cn1ccnc1C(=O)/C=C/c1ccc(NC(=O)c2c(F)c(F)c(F)c(F)c2F)cc1`, the growth was 70.2% in the experiment with SR leukemia; 80.6% in the experiment on RPMI-8226 leukemia; 102% in the experiment on OVCAR-8 ovarian; 111% with OVCAR-5 ovarian; 106% in the experiment with OVCAR-4 ovarian; 129% in the experiment with SK-OV-3 ovarian. For the same compound, the growth in the experiment on IGROV1 ovarian was 98.9%; with OVCAR-3 ovarian it was 107%; in the experiment with HS 578T breast it was 112%; in the experiment on NCI/ADR-RES ovarian, 108%; in the experiment on T-47D breast it was 103%; with BT-549 breast, 98.2%. The growth in the experiment with MDA-MB-435 melanoma was 107%; in the experiment with SW-620 colon, 105%; in the experiment on MCF7 breast, 70.8%; with HCT-116 colon, 101%; with HCC-2998 colon it was 125%; in the experiment on KM12 colon it was 105%.
As for `O=S(=O)(NCCCNc1nccc(-c2[nH]c(-c3ccccc3)nc2-c2ccc(Cl)c(O)c2)n1)c1ccc(Br)cc1`, the growth with SR leukemia is 15.3%; in the experiment on RPMI-8226 leukemia, 22.1%; with OVCAR-8 ovarian it was 33.3%; with OVCAR-5 ovarian, 72.2%; with OVCAR-4 ovarian, 46.6%; in the experiment on SK-OV-3 ovarian, 68.4%. For the same compound, the growth in the experiment with IGROV1 ovarian is 36.8%; in the experiment with OVCAR-3 ovarian, 24.1%; in the experiment on HS 578T breast, 63.2%; with NCI/ADR-RES ovarian it was 42.6%; in the experiment with T-47D breast, 30%; with BT-549 breast, 40.3%. Also, the growth in the experiment with MDA-MB-435 melanoma is 2.09% (active); in the experiment on SW-620 colon, 55.8%; with MCF7 breast, 19.5%; with HCT-116 colon it was 14.5%; with HCC-2998 colon, 47.2%; in the experiment with KM12 colon it was 22%.
`C#CC(=O)N(c1ccc(OC)cc1OC)C(C(=O)NCC(=O)OCC)c1cccs1` (configuration not stated): the growth is -25% (active) with SR leukemia; -55.3% (active) with RPMI-8226 leukemia; 46.6% in the experiment on OVCAR-8 ovarian; 2.13% (active) in the experiment on OVCAR-5 ovarian; 116% in the experiment with OVCAR-4 ovarian; 89.5% with SK-OV-3 ovarian. Also, the growth in the experiment on IGROV1 ovarian is -58.1% (active); in the experiment on OVCAR-3 ovarian, -58.9% (active); with HS 578T breast, 20.9%; in the experiment with NCI/ADR-RES ovarian it was 87.5%; in the experiment with T-47D breast it was 38.1%; in the experiment with BT-549 breast it was 70.3%. For the same compound, the growth was 95.5% in the experiment with MDA-MB-435 melanoma; 2.04% (active) with SW-620 colon; 49.1% with MCF7 breast; 41.9% in the experiment on HCT-116 colon; 110% in the experiment with HCC-2998 colon; 28.5% in the experiment on KM12 colon.
Turning to `CCCCCCCn1cc2c(N[C@H](C)c3ccccc3)ncnc2n1`, the growth in the experiment on SR leukemia was 99.5%; in the experiment on RPMI-8226 leukemia it was 100%; in the experiment with OVCAR-8 ovarian it was 103%; in the experiment with OVCAR-5 ovarian, 104%; in the experiment with OVCAR-4 ovarian, 100%; in the experiment on SK-OV-3 ovarian it was 117%. The growth in the experiment on IGROV1 ovarian was 89.9%; in the experiment on OVCAR-3 ovarian, 103%; in the experiment with HS 578T breast, 91.2%; with NCI/ADR-RES ovarian, 102%; in the experiment on T-47D breast it was 99.7%; in the experiment with BT-549 breast it was 102%. Moreover, the growth is 103% with MDA-MB-435 melanoma; 117% in the experiment with SW-620 colon; 90.3% in the experiment on MCF7 breast; 104% with HCT-116 colon; 116% with HCC-2998 colon; 100% in the experiment on KM12 colon.
`Cc1nn(-c2ccccc2)c2ncnc(N/N=C/c3ccccc3O)c12`: the growth is 11.5% with SR leukemia; 20.4% with RPMI-8226 leukemia; 12.2% in the experiment on OVCAR-8 ovarian; 35.9% with OVCAR-5 ovarian; 28.6% in the experiment with OVCAR-4 ovarian; 10.4% in the experiment with SK-OV-3 ovarian. In addition, the growth was 3.8% (active) with IGROV1 ovarian; 29.4% in the experiment on OVCAR-3 ovarian; 35.6% with HS 578T breast; 3.15% (active) with NCI/ADR-RES ovarian; 15.6% with T-47D breast; 25.6% with BT-549 breast. Besides, the growth in the experiment with MDA-MB-435 melanoma was 16.3%; with SW-620 colon, 26.2%; in the experiment on MCF7 breast it was 9.62% (active); in the experiment on HCT-116 colon, 20.9%; with HCC-2998 colon, 52%; in the experiment on KM12 colon, 16.7%.
